Results taken from PubChem BioAssay.
Activity calls are given as the source filed them. Unless noted, no rule for the calls is given here.

Legend:
[1] = anti-His antibody binders, primary screen, artefact control for SMM control protein annotation, biochemical, small-molecule microarray, 635 nm fluorescence (AID 1128); settings: anti-His Alexa647 antibody binding, higher = more signal;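 also: score merges feature fluorescence with signal-to-noise for each printed compound spot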
[2] = tested on: Human papillomavirus type 1a E7 protein (residues 1-88); assay: HPV1a E7 small-molecule binders, primary screen, biochemical, small-molecule microarray, residues 1-88, 635 nm (AID 1129); settings: small-molecule microarray binding, fluorescence 635 nm; higher = more signal
[3] = biological target: Focal adhesion kinase 1 (Homo sapiens) (UniProt Q05397); assay: small-molecule microarray binders of FAK, primary screen, biochemical, 635/667 nm fluorescence, BSA, DTT (AID 1130); settings: PTK2 binding, 635 nm fluorescence, higher = more signal;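 also: composite of spot emission at 667 nm and signal to noise over triplicate slides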
[4] = tested on: Fibrinogen (Alexa647-labelled); assay: fibrinogen binders on compound microarrays, profiling panel, artefact control for SMM control-protein annotation, biochemical, small-molecule microarray, 635/667 nm fluorescence (AID 1131); settings: fibrinogen-A647 binding fluorescence, higher = more signal;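 also: z-score merges 667 nm fluorescence with per-spot signal-to-noise over triplicate slides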
[5] = biological target: Follistatin (Homo sapiens) (UniProt P19883); assay: follistatin binders on small-molecule microarrays, primary screen, biochemical, small-molecule microarray, 635/667 nm fluorescence (AID 1132); settings: FST binding, 635 nm fluorescence, higher = more signal
[6] = biological target: Fibroblast growth factor 2 (Homo sapiens) (UniProt P09038); assay: FGF2 binders on small-molecule microarrays, primary screen, biochemical, small-molecule microarray, 635/667 nm fluorescence (AID 1133); settings: small-molecule microarray binding, FGF2, fluorescence 635/667; higher = more signal
[7] = mitochondrial membrane potential change in A549 cells, profiling panel, cell-based, JC-1 fluorescence, basal, 24 h, 100 nL (AID 1138); settings: higher = more signal;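 also: A549 lung adenocarcinoma cells under basal conditions with no added stimulus; test concentration not given here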
[8] = tested on: Lefty1; assay: Lefty1 binders on small-molecule microarrays, primary screen, biochemical, small-molecule microarray, 635/667 nm fluorescence (AID 1139); settings: small-molecule microarray binding, fluorescence 635/667; higher = more signal
[9] = tested on: wheat germ agglutinin (Triticum aestivum), Alexa647-labelled; assay: wheat germ agglutinin binders on compound microarrays, profiling panel, artefact control for SMM control-protein annotation, biochemical, small-molecule microarray, 635/667 nm fluorescence (AID 1140); settings: WGA-A647 binding, 635 nm fluorescence, higher = more signal;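 also: score merges 667 nm feature emission with signal to noise over triplicate slides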
[10] = biological target: Luciferin 4-monooxygenase (Photinus pyralis) (UniProt P08659); assay: firefly luciferase enzyme inhibitors, primary screen, biochemical, luminescence, purified enzyme, 2006 set (AID 1141); settings: SteadyGlo luminescence, 30 min, higher = more signal, called active from +8 up or from −8 down;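 also: cell-free assay with purified firefly luciferase at 100 ng per well in PBS; test concentration not given here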
[11] = tested on: Wnt5a (protein binding on small-molecule microarray); assay: Wnt5a binders on small-molecule microarray, primary screen, biophysical, 635/667 nm fluorescence (AID 1142); settings: 635 nm fluorescence, higher = more signal;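 also: fluorescence read at 667 nm with signal to noise per printed feature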
[12] = cell viability in Huh7 cells, primary screen, cytotoxicity control for HCV replication inhibitor project, CellTiter-Glo luminescence, basal, 48 h (AID 1143); settings: Huh7 HCV replicon, higher = more signal, called active from +8 up or from −8 down;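 also: Huh7 hepatoma cells carrying a hepatitis C replication reporter with no stimulus; test concentration not given here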
[13] = P. aeruginosa biofilm formation inhibitors, primary screen, PAO1 strain, BacTiter-Glo luminescence, LB-PBS (AID 1144); settings: 12 h, higher = more signal
[14] = CREB reporter modulators without forskolin, primary screen, cell-based, PC12, CRE-LacZ reporter, unstimulated (AID 1145); settings: no forskolin, luminescence, 4.5 h, higher = more signal, called active from +8 up or from −8 down
[15] = CREB reporter modulators under forskolin, primary screen, cell-based, PC12, CRE-LacZ reporter, forskolin-stimulated (AID 1146); settings: luminescence, 4.5 h, higher = more signal, called active from +8 up or from −8 down;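 also: PC12 cells with 6xCRE LacZ reporter stimulated by forskolin 10 µM; beta-galactosidase reporter signal reflecting CREB driven transcription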
[16] = biological target: Streptavidin (Streptomyces avidinii) (UniProt P22629); assay: streptavidin binders on small-molecule microarray, primary screen, artefact control for SMM compound annotation, biophysical, 635/667 nm fluorescence (AID 1147); settings: streptavidin binding, higher = more signal;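 also: signal reflects streptavidin binding to arrayed compounds as a control protein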
[17] = small-molecule binders of probe aInhba, primary screen, biochemical, small-molecule microarray, 635/667 nm fluorescence (AID 1148); settings: higher = more signal;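 also: score merges 667nm spot fluorescence with signal-to-noise for antibody binding to printed compounds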
[18] = biological target: Torsin-1A (Homo sapiens) (UniProt O14656); assay: torsin A binders from cell lysate, primary screen, small-molecule microarray, wild-type, 635/667 nm (AID 1149); settings: COS7 hTOR1A-WT lysate, 635 nm fluorescence, higher = more signal
[19] = biological target: Torsin-1A (Homo sapiens) (UniProt O14656); assay: small-molecule binders of mutant TOR1A in lysate, primary screen, cell lysate, small-molecule microarray, COS7 lysate, 635/667 nm fluorescence (AID 1150); settings: COS7 hTOR1A mutant lysate, 635 nm fluorescence, higher = more signal;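 also: score pools 667 nm emission and signal to noise measuring lysate protein binding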
[20] = tested on: Sonic hedgehog protein (Shh); assay: small-molecule binders of Shh protein, primary screen, biochemical, small-molecule microarray, 635/667 nm fluorescence (AID 1151); settings: small-molecule microarray binding, 635 nm fluorescence; higher = more signal;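 also: Shh protein binding to compounds spotted on small-molecule microarray slides; score combines spot fluorescence intensity with signal-to-noise across triplicate slides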

Sequence of Luciferin 4-monooxygenase (Photinus pyralis) (P08659 whole entry, looked up): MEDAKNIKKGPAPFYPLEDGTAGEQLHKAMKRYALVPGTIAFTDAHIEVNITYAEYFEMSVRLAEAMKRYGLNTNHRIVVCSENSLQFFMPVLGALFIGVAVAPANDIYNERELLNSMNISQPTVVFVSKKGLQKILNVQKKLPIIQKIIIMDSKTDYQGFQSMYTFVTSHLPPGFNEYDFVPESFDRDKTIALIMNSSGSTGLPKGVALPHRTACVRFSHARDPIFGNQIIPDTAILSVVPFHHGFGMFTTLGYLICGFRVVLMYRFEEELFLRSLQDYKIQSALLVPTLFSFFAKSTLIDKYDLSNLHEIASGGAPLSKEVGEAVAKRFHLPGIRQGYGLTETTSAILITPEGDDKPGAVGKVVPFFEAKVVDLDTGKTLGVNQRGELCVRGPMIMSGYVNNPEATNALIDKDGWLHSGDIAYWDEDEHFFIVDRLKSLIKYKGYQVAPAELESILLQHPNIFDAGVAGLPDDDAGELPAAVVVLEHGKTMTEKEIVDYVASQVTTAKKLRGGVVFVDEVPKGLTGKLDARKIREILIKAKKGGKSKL
Sequence of Torsin-1A (Homo sapiens) (O14656 whole entry, looked up): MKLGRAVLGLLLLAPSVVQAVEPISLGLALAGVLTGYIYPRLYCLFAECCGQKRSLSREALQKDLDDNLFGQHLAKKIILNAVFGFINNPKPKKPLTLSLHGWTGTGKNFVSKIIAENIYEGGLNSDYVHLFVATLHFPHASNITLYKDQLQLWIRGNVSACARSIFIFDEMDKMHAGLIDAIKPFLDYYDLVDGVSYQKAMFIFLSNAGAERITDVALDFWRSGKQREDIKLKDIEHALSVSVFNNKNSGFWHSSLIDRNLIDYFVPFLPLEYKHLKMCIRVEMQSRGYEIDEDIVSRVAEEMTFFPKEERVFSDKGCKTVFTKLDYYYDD
Sequence of Focal adhesion kinase 1 (Homo sapiens) (Q05397 whole entry, looked up): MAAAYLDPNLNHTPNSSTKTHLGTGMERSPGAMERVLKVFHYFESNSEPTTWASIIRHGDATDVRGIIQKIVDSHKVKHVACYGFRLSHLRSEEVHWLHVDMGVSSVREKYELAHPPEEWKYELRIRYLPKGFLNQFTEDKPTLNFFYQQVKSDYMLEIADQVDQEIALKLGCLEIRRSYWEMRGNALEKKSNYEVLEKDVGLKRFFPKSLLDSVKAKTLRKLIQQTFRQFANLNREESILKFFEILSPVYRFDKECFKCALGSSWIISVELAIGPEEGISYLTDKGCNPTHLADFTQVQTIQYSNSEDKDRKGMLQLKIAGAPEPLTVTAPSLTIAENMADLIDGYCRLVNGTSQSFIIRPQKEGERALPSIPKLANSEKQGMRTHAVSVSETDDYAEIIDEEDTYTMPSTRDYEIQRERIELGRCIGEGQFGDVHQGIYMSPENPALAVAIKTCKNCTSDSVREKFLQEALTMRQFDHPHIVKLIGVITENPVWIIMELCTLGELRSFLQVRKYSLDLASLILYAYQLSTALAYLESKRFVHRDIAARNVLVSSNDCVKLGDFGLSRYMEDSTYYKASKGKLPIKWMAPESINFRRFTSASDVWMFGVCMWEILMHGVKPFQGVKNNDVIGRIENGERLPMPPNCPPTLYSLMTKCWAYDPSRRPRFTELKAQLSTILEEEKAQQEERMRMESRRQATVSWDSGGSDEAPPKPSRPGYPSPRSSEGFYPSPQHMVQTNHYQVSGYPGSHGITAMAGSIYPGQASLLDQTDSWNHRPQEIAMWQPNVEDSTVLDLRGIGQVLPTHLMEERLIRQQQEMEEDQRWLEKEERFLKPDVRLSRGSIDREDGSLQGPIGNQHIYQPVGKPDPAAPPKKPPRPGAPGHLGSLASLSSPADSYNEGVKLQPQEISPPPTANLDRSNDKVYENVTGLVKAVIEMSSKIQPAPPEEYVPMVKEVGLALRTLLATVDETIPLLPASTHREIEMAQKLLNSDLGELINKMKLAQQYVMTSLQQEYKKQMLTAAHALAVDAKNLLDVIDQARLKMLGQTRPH
Sequence of Streptavidin (Streptomyces avidinii) (P22629 whole entry, looked up): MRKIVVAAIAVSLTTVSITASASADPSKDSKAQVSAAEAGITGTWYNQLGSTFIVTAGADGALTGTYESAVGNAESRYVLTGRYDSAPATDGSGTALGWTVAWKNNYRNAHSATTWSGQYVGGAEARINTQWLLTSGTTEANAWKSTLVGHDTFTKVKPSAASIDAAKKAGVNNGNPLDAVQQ
Sequence of Fibroblast growth factor 2 (Homo sapiens) (P09038 whole entry, looked up): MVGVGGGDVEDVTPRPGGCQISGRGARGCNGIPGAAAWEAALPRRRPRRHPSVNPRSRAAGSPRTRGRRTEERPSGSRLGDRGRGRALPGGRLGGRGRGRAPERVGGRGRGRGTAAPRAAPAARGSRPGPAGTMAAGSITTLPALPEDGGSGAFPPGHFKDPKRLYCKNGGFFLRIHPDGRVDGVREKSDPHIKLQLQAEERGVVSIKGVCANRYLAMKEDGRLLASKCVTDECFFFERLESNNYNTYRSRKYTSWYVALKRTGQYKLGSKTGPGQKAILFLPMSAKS
Sequence of Follistatin (Homo sapiens) (P19883 whole entry, looked up): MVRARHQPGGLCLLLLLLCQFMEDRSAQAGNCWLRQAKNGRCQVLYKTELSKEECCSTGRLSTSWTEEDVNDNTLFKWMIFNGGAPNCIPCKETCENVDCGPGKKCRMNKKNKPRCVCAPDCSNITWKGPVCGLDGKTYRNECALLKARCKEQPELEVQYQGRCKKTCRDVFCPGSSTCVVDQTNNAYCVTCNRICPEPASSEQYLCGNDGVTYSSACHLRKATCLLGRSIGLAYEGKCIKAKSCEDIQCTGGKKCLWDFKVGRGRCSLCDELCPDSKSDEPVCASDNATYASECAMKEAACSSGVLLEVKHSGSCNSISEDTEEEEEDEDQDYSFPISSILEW

Row | SMILES | composite z-score [1] | composite z-score [2] | composite z-score [3] | composite z-score [4] | composite z-score [5] | composite z-score [6] | z-score [7] | composite z-score [8] | composite z-score [9] | z-score [10] | composite z-score [11] | z-score [12] | z-score [13] | z-score [14] | z-score [15] | composite z-score [16] | composite z-score [17] | composite z-score [18] | composite z-score [19] | composite z-score [20]
1 | COc1cc(C(O)C2C=CC3C(=O)N(c4ccccc4)C(=O)C3N2Nc2ccccc2)cc(OC)c1OC (stereo not given) | 1.04 | 1.21 | 0.655 | 1 | 1.14 | -0.085 | -0.193 | -0.383 | 1.24 | -0.171 (inactive) | 0.575 | -0.685 (inactive) | -0.983 (inactive) | -0.322 (inactive) | 0.226 (inactive) | 1.39 | 0.38 | -0.327 | -0.0996 | -0.277
2 | C=C(COC)C(=O)CC[C@@H](OC(C)=O)c1ccccc1OCCO | 0.456 | 0.318 | -0.517 | -0.698 | 1.15 | 1.09 | 0.356 | 0.791 | 0.523 | -2.79 (inactive) | 0.866 | -2.43 (inactive) | -0.787 (inactive) | 1.54 (inactive) | 8.39 (active) | -0.507 | -0.0403 | 0.135 | 1.05 | 2.32
3 | COC(=O)C1(Cc2ccccc2)C=C2C(=C(C)C(=O)C2C)CN1 (stereo not given) | 1.21 | 0.732 | 0.296 | 0.775 | 0.714 | -0.298 | 1.47 | -0.104 | 0.622 | -0.112 (inactive) | 0.266 | -0.723 (inactive) | 0.454 (inactive) | 0.0075 (inactive) | 0.727 (inactive) | 0.621 | 0.155 | 0.103 | 0.0914 | -0.691
4 | C=CCC(OC(C)=O)[C@@H]1[C@@H](N(Cc2ccc(-c3cccc(C(F)(F)F)c3)o2)C(=O)Cc2ccc(F)cc2)c2cc(OCCCO)ccc2N1C(=O)Cc1ccc2ccccc2c1 (stereo not given in full) | 0.114 | -1.33 | -0.216 | -0.193 | 0.112 | -0.599 | 0.696 | -0.482 | 0.0382 | -0.442 (inactive) | -0.268 | -0.229 (inactive) | -1.1 (inactive) | -0.374 (inactive) | 0.767 (inactive) | -0.426 | -0.114 | -0.761 | -0.673 | 0.404
5 | COC(=O)[C@@]1(Cc2ccc(F)cc2)[C@H]2c3cc(C(=O)N4CCCC4)n(Cc4cc(F)cc5c4OCOC5)c3C[C@H]2CN1C(=O)c1ccccc1 | 1.93 | -0.0867 | -0.225 | 0.947 | 0.906 | -0.796 | 1.8 | 0.348 | 0.755 | 2.74 (inactive) | 0.547 | -3.39 (inactive) | 0.403 (inactive) | -0.372 (inactive) | 0.755 (inactive) | 1.57 | 0.328 | -0.659 | -0.212 | 0.229
6 | CC1CC/C=C\[C@H]2OC34C=CCN(CCN5CCOCC5)C(=O)[C@H]3N(CCCO)C(=O)[C@@H]4C2C(=O)O1 (stereo not given in full) | 0.549 | -1.13 | -0.381 | -1.22 | -0.298 | -0.311 | -0.296 | -0.265 | -0.133 | 0.201 (inactive) | -0.239 | 0.0123 (inactive) | 1.13 (inactive) | -0.887 (inactive) | -0.0703 (inactive) | -0.601 | -0.154 | -0.0243 | 0.0876 | 0.624
7 | C=CCC(OC(C)=O)[C@@H]1[C@@H](N(Cc2cccc3ccccc23)C(=O)c2ccc(-c3ccccc3)cc2)c2cc(OCCCO)ccc2N1C(=O)Cc1ccc2ccccc2c1 (stereo not given in full) | 0.203 | 0.0951 | -0.166 | -0.052 | 0.592 | 0.0824 | 0.412 | -0.415 | -0.194 | 0.223 (inactive) | -0.0281 | -0.182 (inactive) | 0.0777 (inactive) | -0.141 (inactive) | 0.0677 (inactive) | 0.911 | 0.0108 | -0.175 | -0.337 | 0.068
8 | CC1CC/C=C\[C@H]2OC34C=CCN(c5ccc6ccccc6c5)C(=O)[C@H]3N(C(C)CO)C(=O)[C@@H]4C2C(=O)O1 (stereo not given in full) | 0.0166 | -1.72 | -0.785 | -1.17 | -0.69 | -0.911 | 0.838 | -0.546 | -0.946 | -1.2 (inactive) | -0.786 | -0.0174 (inactive) | 0.282 (inactive) | -0.0899 (inactive) | -0.0752 (inactive) | -0.926 | -0.0933 | -0.538 | -1.15 | -0.254
9 | CC1CC/C=C\[C@H]2OC34C=CCN(Cc5ccccc5)C(=O)[C@H]3N(CCCCCCO)C(=O)[C@@H]4C2C(=O)O1 (stereo not given in full) | 0.607 | -0.415 | -0.28 | -1.31 | -0.909 | -0.808 | 0.856 | -0.869 | -0.51 | -1.51 (inactive) | -0.523 | -0.649 (inactive) | 2.79 (inactive) | 0.329 (inactive) | 0.138 (inactive) | -0.871 | -0.206 | 1.4 | -0.549 | 0.06
10 | [N-]=[N+]=Nc1ccccc1[C@H]1OC(c2ccc(OCCCO)cc2)=N[C@@]1(Cc1ccccc1)C(=O)NCC(O)CO (stereo not given in full) | 1.67 | 1.21 | 0.0145 | 0.959 | 1.06 | -0.551 | 0.586 | -0.498 | 0.966 | -5.02 (inactive) | 0.96 | -2.87 (inactive) | -0.48 (inactive) | -1.49 (inactive) | -1.2 (inactive) | 0.211 | 0.121 | 0.36 | 0.807 | -1.32
